This note sets out measurements from ChEMBL document CHEMBL4513216, “Probing the Open Global Health Chemical Diversity Library for Multistage-Active Starting Points for Next-Generation Antimalarials” (ACS Infect Dis, 2020).

Each structure is given as a SMILES string. Among all 69,000 compounds or so, about 8,600 (12%) showed an effect of 50% or more. Many of the other results were omitted from the sample, so strong results are more common in it than they were.

In the assay the test system is Plasmodium berghei. Put plainly: Screen against P. berghei liver stage (PbLuc), transformed with Luciferase, at 10uM. The following applies: tested at 10 uM. In kind it is functional, HepG2.
As for `Cc1nc(C)n(CC2CCCN(Cc3cccc(C(N)=O)c3)C2)n1` (configuration not stated), the INHIBITION is recorded as -43.5%.

`O=C(O)[C@]12CCCN(C3CCOC3)C[C@H]1CN(c1ncccn1)C2` (some centres not stated): the INHIBITION is reported as 31.2%.

Take `CCOC(=O)N1CCN(C(=O)c2cc(-c3ccc(C)cc3)on2)CC1`: the INHIBITION was 23.4%.

In the case of `CC(C)COCCC(=O)NCCC(=O)N1CCN(c2ccccn2)CC1`, the INHIBITION came out at 56.6%.

Take `CCO[C@H]1CN(C)C[C@@H]1NC(=O)c1cc(C)nc2ccc(C)cc12`: the INHIBITION came out at 28.4%.

As to `O=C(Cc1ccccn1)N1CCC2(CC1)CN(c1ncccn1)CCO2`, the INHIBITION was found to be 27.6%.

For `O=c1[nH]c(-c2ccncc2)ncc1-c1ccnc(NC2CC2)n1`, the INHIBITION came out at 18.9%.

As to `CNC(=O)c1ccccc1-c1ccc(S(C)(=O)=O)cc1`, the INHIBITION came out at -19.1%.

In the case of `CCOCC(O)CN1CCN(C(=O)c2ccc3c(c2)COC3)CC1` (configuration not stated), the INHIBITION is on record as 29.7%.

For the compound `CCOc1ccccc1OC1CCN(C(=O)c2cnsn2)CC1`, the INHIBITION is on record as 21.5%.

For the compound `Cc1cc(C(=O)N2C[C@@H]3C(CN(C)CCc4ccccn4)[C@@H]3C2)c(C)o1` (some centres not stated), the INHIBITION was 41.5%.

For the compound `Cc1ccc(-c2cc(C(=O)NCCN3CCCS3(=O)=O)[nH]n2)cc1`, the INHIBITION amounted to -8.15%.

Turning to `COc1cccc(OCCc2nc3c(cc2C(N)=O)CCC3)c1`, the INHIBITION worked out at 54.8%.

Regarding `CO[C@@H]1CCN(C(=O)Cc2cccc(F)c2)[C@H]1Cc1cccnc1`, the INHIBITION is on record as 19.6%.

Consider `Cc1csc2cc(C(=O)NC3CC3)cnc12`, for which the INHIBITION is -82.4%.

For `Cc1cc(=O)c2ccccc2n1CC1CCCN(C)C1` (configuration not stated), the INHIBITION was -9.92%.

With `CCn1cnnc1CNC(=O)N1CCOC(c2ccc(Cl)cc2)C1` (configuration not stated), the INHIBITION is 27.5%.

`Cc1cccc(NC(=O)c2nn(C3CCS(=O)(=O)C3)c3c2CCCC3)n1` (configuration not stated): the INHIBITION amounted to 30.8%.

Consider `CN1CCN(CCNC(=O)C(OC2CCCC2)c2ccccc2)CC1` (configuration not stated), for which the INHIBITION is recorded as 35.2%.

For the compound `CC(C)(C)CN1CCCC(c2nccnc2Nc2cnccn2)C1` (configuration not stated), the INHIBITION is recorded as 51.7%.

For `O=C(NCC1CCOCC1)[C@@H]1C[C@@H]2[C@@H](CCN2Cc2ccoc2)O1`, the INHIBITION is given as 12.5%.

In the case of `CC(C)CC(=O)N1CC(=O)c2sc(NC3CCCCC3)nc2C1`, the INHIBITION is 10%.

As to `CCc1ccc(CN2Cc3nccn3CC(Cn3cncn3)C2)o1` (configuration not stated), the INHIBITION was determined as -14.3%.

Turning to `CC(C)Oc1ccc2c(NC(=O)CN(C)C)nn(CC(F)(F)F)c2c1`, the INHIBITION is recorded as 42.3%.

For the compound `N#Cc1cccc(C(=O)N2CC[C@H]3[C@H]2CCN3CC2CCOCC2)c1`, the INHIBITION is given as 34.6%.

Consider `CC(C)Oc1ccc(C(=O)N2CC[C@H](O)[C@@H](n3ccnc3)CC2)cc1`, for which the INHIBITION came out at 26.3%.

Consider `O=C(NC1CCCCC1)N1CCn2c(nnc2C2CCCN2)C1` (configuration not stated), for which the INHIBITION turned out to be 44.1%.

For `O=C(N1CCOCC1)[C@@]12CCO[C@@H]1CCN(CC1CCC1)C2`, the INHIBITION is given as 22.2%.

On to `CNC(=O)c1ccc(OC2CCN(S(C)(=O)=O)CC2)c(Cl)c1`, for which the INHIBITION is reported as -22.1%.

For the compound `CCC(C)N1C(=O)c2ccc(C(=O)NCCc3c[nH]cn3)cc2C1=O` (configuration not stated), the INHIBITION came out at 53.2%.

Consider `CCc1nc(C)c(-c2nccn2CC2CC(=O)N(CC)C2)[nH]1` (configuration not stated), for which the INHIBITION was found to be 55.2%.

In the case of `Cc1nc(CN2CCCC(CCc3cccc(C(F)(F)F)c3)C2)co1` (configuration not stated), the INHIBITION came out at 62.4%.

Turning to `CN(C)C(=O)CO[C@H]1CN(Cc2cccc(C#N)c2)[C@@H]2COC[C@H]12`, the INHIBITION is 7.31%.

Take `CNc1nc(C)c(C(=O)N2CCC(C(O)Cc3ccccc3)CC2)s1` (configuration not stated): the INHIBITION was found to be 61.2%.

In the case of `COc1ccc(CN2CC[C@@]3(C2)[C@H](O)CN(C)S3(=O)=O)cc1F`, the INHIBITION was found to be 20.7%.

As for `CC(C)N1c2sc(-c3ccccc3)nc2CC1C(=O)NC1CCCC1` (configuration not stated), the INHIBITION came out at 57.1%.

Consider `CNCCCNc1nc(C2CCCC2)nc2c1cnn2C`, for which the INHIBITION came to 37.1%.

Regarding `COc1c(C2CCCN2CC(=O)Nc2nccs2)c(C)nn1C` (configuration not stated), the INHIBITION is -24.7%.

For the compound `Cc1ccoc1C(=O)N1CCCC(c2cc(C(F)(F)F)[nH]n2)C1` (configuration not stated), the INHIBITION is given as 62.6%.

As to `Cc1cnn(CCNCC(=O)N2CCN(c3ccccn3)CC2)c1`, the INHIBITION came to -0.613%.

Regarding `COCCN(Cc1cnn(C)c1)c1nc(C)nc2sccc12`, the INHIBITION stood at -39.2%.

Turning to `O=C(N1CCCC1)C12CC(CN1Cc1nccs1)C2`, the INHIBITION was -2.03%.

For the compound `CCCc1cc(C(=O)NCCN2CCCS2(=O)=O)[nH]n1`, the INHIBITION is given as -40.96%.

As for `CN(Cc1ccccc1F)C(=O)COC(=O)c1cc(Cl)c[nH]1`, the INHIBITION turned out to be 29.9%.

As to `CN(Cc1cn2ccccc2c1C#N)C1CCCN(c2cccnn2)C1` (configuration not stated), the INHIBITION turned out to be 59.4%.

For `O=C(NC[C@H]1OC[C@@H]2CCN(Cc3ccco3)C[C@@H]21)c1ccnnc1`, the INHIBITION is given as 6.72%.

With `O=C(Cn1ncc(N2CCCC2)cc1=O)Nc1ccc2nccnc2c1`, the INHIBITION was found to be 6.69%.

`O=C(c1cc2c(s1)CCCC2)N1CCCC1Cn1cccn1` (configuration not stated): the INHIBITION amounted to 0.411%.

Regarding `Cc1ccoc1C(=O)NC1CCN(C(=O)Nc2ccccn2)CC1`, the INHIBITION is on record as -31.8%.

On to `Cc1cc(C(=O)N(C)C)c2c(Br)cccc2n1`, for which the INHIBITION is given as 40.7%.

Take `CCn1nc(C)c(NC(=O)CN2CCN(C(C)=O)CC2)c1C`: the INHIBITION is reported as -4.23%.

Regarding `Cc1nc(C(C)C)sc1C(=O)NCCn1nc2ccccn2c1=O`, the INHIBITION is listed as -22.5%.
